Reference: the supplement of paper PMC11732987, “Enantioselective OTUD7B fragment discovery through chemoproteomics screening and high-throughput optimisation” (Communications Chemistry, 2025)

What was measured:
Test in all cases: log2 ratio of Biotin-Ahx-Ub-VS probe labelling (fragment/DMSO); higher = less target engagement (more negative = stronger competition), active = hit call of the paper (q ≤ 0.05, log2 ratio ≤ -1)
Settings in all cases: compound concentration: 200 uM; treatment time: 3 h
USP34 = USP34 (UniProt Q70CQ2)
Sequence of USP34 (Q70CQ2 whole entry, the tested form may be a part): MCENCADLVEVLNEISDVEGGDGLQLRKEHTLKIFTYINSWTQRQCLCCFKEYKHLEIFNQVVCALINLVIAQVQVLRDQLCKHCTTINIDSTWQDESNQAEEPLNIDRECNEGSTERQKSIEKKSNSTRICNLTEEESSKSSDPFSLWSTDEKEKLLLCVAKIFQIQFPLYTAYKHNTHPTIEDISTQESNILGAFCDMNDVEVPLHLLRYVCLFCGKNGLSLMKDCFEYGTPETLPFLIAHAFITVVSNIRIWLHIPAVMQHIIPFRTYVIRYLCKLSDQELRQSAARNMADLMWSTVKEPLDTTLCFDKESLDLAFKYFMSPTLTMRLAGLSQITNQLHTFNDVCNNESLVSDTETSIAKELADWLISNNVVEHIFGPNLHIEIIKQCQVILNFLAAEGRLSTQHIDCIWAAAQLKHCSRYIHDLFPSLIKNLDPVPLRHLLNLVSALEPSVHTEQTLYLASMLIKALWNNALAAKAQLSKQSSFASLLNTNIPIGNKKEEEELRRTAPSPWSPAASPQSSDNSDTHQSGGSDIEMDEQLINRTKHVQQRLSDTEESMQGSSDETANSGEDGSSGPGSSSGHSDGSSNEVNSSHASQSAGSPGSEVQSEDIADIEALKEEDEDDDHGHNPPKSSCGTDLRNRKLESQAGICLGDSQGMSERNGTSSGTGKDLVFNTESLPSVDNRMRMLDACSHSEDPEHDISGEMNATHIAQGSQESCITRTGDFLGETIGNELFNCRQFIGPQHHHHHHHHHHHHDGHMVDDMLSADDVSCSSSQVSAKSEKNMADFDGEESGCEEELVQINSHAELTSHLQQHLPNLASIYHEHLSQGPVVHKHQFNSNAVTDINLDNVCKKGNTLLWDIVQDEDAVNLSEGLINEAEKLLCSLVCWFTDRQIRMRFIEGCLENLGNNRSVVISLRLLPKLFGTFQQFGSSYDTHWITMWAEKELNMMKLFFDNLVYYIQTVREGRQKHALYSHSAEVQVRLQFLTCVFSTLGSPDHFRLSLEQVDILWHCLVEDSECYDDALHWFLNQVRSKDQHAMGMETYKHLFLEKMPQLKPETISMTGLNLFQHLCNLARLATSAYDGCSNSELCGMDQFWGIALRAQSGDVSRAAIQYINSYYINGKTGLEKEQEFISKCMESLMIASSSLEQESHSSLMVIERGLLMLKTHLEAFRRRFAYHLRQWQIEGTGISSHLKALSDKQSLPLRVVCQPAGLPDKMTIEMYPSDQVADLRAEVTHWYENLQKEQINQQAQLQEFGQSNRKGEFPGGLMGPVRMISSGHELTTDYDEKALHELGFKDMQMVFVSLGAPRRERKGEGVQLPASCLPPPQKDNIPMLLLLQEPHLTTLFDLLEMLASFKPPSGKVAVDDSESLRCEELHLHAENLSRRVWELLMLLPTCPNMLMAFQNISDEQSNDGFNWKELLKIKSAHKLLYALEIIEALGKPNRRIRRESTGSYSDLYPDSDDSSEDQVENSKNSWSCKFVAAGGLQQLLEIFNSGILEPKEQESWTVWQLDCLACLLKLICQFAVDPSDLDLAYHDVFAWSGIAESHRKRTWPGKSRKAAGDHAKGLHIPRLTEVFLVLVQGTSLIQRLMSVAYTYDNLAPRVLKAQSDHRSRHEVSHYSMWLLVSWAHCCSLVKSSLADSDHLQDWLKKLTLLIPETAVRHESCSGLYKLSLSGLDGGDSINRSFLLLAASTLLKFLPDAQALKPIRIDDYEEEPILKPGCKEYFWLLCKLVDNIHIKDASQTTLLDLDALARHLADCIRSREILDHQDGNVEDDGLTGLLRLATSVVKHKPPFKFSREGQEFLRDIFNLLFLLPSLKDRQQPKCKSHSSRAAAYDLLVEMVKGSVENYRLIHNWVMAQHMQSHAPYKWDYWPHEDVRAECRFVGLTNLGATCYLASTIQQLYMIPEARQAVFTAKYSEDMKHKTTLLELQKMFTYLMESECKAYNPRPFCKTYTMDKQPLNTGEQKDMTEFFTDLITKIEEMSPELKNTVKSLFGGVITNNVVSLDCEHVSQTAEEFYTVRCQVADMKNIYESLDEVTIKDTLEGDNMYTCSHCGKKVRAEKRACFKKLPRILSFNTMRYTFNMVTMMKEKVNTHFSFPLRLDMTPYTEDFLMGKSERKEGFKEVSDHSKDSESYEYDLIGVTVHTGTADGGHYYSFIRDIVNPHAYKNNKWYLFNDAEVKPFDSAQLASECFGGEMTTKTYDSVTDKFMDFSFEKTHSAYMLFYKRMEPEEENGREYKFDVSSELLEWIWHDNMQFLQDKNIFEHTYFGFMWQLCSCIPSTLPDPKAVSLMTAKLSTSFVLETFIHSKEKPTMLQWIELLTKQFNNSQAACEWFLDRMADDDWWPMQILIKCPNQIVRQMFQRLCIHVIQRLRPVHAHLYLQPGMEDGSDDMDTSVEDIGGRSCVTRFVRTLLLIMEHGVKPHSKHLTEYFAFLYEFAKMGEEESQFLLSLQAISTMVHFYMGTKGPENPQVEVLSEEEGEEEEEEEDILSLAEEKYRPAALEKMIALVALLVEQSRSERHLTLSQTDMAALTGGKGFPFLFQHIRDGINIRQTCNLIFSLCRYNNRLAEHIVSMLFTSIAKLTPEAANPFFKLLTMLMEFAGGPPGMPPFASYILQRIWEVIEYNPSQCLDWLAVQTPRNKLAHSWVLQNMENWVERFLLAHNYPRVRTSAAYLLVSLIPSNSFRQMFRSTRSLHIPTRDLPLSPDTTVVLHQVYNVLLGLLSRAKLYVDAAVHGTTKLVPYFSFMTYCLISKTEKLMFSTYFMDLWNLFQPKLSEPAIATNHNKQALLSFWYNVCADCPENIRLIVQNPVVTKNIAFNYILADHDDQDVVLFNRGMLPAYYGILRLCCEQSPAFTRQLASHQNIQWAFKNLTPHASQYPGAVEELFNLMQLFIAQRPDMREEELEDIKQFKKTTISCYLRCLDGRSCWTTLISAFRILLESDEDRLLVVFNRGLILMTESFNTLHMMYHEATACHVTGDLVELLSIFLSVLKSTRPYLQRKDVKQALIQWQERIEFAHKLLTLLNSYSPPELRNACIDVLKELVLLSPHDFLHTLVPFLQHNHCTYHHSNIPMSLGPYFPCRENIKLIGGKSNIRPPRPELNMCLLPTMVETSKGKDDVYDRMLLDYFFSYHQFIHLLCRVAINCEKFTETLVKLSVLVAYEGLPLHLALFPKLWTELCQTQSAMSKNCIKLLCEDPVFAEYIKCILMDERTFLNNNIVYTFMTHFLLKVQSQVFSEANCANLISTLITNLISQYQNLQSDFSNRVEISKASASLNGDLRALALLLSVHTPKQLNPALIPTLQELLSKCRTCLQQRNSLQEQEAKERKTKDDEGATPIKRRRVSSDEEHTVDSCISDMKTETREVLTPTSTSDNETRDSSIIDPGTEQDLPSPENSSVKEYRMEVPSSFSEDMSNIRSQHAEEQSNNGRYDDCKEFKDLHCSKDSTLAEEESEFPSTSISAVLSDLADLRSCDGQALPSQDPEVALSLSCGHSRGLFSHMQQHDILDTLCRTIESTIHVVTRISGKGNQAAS
How it was run: (§1)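 HEK293T lysate in Tris/CHAPS/IGEPAL buffer with protease inhibitors (495 µg per sample) was given fragment at 200 µM or vehicle for 3 h, in triplicate. It then received Biotin-Ahx-Ub-VS at 0.5 µM final for 1 h. Labelled DUBs were NeutrAvidin-enriched, digested with LysC and trypsin, and run by diaPASEF LC-MS/MS. Values are average log2 fragment/vehicle ratios by unpaired t-test on global-median-normalised Spectronaut quantities of proteins with ≥2 unique peptides.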

USP36 = molecular target: T1, USP36 (UniProt Q9P275)
T1 sequence (whole entry): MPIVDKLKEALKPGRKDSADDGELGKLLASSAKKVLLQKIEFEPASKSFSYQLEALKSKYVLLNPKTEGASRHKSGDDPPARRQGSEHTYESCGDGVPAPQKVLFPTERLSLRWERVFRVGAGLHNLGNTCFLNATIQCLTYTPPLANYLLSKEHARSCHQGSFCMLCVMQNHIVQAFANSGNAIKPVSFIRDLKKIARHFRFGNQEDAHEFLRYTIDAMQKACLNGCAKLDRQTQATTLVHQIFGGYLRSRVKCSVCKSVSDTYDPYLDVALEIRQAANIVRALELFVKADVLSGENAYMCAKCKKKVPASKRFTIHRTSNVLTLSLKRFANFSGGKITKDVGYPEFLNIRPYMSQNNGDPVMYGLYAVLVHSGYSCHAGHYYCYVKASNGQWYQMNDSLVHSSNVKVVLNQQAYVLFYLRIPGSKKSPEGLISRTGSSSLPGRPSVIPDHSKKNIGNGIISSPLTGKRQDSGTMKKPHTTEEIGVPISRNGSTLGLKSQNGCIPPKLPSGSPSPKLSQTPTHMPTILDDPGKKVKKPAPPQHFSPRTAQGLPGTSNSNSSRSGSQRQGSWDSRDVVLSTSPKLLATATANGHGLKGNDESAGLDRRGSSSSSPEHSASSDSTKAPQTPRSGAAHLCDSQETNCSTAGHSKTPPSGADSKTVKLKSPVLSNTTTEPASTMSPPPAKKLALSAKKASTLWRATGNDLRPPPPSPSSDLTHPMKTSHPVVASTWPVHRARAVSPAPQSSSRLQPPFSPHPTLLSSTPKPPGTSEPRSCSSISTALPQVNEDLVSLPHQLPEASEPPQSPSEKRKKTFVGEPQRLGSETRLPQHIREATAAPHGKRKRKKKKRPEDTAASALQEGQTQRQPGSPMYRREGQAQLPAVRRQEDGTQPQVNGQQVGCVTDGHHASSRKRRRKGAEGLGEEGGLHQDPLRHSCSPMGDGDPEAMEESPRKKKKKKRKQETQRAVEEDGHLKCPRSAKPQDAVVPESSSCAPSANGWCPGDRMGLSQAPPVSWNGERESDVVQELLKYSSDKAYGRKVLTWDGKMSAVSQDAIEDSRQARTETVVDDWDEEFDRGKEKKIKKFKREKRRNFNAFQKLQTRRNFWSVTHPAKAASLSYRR
How it was run: as §1

USP38 = molecular target: T2, USP38 (UniProt Q8NB14)
T2 sequence (whole entry): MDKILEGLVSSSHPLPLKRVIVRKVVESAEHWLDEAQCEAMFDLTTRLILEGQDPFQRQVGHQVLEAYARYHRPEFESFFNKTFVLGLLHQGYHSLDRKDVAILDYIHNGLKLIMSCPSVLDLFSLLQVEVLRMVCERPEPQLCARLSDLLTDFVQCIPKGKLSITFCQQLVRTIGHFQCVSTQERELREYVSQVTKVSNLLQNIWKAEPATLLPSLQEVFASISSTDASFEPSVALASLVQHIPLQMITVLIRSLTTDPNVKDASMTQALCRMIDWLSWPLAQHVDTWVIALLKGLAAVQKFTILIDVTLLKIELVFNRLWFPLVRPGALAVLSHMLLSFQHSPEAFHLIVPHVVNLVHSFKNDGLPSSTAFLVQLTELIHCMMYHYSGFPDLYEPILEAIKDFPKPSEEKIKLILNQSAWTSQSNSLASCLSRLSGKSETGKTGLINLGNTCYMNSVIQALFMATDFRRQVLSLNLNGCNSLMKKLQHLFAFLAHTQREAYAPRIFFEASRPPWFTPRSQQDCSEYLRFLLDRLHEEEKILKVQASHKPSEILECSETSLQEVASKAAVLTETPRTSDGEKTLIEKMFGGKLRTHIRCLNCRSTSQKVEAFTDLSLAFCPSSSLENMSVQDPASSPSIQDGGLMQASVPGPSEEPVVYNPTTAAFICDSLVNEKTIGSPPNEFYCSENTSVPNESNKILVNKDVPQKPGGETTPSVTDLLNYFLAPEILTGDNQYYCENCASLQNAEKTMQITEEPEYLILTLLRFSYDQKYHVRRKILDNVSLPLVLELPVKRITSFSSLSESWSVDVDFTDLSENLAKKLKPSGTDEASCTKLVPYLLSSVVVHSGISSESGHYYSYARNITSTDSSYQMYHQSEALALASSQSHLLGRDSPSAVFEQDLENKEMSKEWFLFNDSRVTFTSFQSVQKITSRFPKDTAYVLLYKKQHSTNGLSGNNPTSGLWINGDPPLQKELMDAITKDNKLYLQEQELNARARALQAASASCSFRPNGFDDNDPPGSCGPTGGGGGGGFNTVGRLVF
How it was run: as §1

USP39 = molecular target: T3, USP39 (UniProt Q53GS9)
T3 sequence (whole entry): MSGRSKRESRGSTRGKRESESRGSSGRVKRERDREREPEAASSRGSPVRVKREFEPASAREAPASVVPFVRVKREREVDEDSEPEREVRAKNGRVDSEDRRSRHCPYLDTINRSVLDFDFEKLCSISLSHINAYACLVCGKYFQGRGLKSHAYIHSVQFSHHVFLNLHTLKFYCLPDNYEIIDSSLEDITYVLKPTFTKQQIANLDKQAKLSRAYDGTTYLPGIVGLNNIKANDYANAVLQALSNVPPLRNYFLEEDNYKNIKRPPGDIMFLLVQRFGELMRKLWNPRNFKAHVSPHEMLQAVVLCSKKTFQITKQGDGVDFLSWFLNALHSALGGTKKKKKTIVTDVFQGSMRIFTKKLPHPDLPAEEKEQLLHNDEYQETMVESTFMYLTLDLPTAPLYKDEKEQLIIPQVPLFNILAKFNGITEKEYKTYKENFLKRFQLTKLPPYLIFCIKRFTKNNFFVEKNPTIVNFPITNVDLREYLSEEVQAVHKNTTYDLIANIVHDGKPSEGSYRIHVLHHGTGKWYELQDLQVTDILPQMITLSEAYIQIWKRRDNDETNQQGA
How it was run: as §1

USP4 = molecular target: T4, USP4 (UniProt Q13107)
T4 sequence (whole entry): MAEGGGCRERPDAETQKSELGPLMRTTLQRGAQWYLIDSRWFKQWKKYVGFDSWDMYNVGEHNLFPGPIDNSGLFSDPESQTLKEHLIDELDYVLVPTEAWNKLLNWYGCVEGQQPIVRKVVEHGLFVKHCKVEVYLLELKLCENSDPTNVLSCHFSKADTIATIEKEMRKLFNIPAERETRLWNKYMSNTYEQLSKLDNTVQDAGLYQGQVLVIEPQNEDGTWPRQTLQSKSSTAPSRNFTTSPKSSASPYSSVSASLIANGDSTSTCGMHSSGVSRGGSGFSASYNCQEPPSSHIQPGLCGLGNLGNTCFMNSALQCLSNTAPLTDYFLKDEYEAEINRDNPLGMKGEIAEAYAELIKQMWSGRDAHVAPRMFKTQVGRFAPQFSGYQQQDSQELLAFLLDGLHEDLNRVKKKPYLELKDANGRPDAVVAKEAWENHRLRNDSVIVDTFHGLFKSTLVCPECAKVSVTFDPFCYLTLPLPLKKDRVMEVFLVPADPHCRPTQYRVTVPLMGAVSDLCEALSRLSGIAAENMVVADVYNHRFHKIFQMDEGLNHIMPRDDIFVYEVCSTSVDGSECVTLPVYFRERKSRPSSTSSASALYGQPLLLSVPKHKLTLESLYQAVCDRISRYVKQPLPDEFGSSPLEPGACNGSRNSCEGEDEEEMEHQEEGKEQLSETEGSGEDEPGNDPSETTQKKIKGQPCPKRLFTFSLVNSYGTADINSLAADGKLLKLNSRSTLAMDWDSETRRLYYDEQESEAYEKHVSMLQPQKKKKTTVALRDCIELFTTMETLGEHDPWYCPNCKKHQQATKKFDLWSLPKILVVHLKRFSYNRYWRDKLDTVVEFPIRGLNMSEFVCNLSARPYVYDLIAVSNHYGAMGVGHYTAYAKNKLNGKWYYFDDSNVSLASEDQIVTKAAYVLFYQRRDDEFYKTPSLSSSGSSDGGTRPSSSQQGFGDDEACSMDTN
How it was run: as §1

Measured: log2 ratio of Biotin-Ahx-Ub-VS probe labelling

Cc1noc(C)c1CNC(=O)CCl
inactive: USP34 -0.584 | USP36 -0.32 | USP38 -0.547 | USP39 0.303 | USP4 -0.608
